Fam108B inh = Fam108B inhibition, counter-screen for RBBP9 inhibitors; recombinant Fam108B, FP-Rh probe fluorescence polarization; inhibition, % at 9.51 µM; actives 0.33% (n = 300,000);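 active = inhibition above the screen mean inhibition plus 3 SD, computed separately per campaign, cut at about 18% in these data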;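 note: inhibitors lower polarization as less probe binds the enzyme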
PAFAH2 inh = inhibitors of human PAFAH2; actives 0.99% (n = 340,000); inhibition, % at 3.39 µM; recombinant PAFAH2, FP-rhodamine activity probe, fluorescence polarization; Q99487; AID 492956;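 active = inhibition above the mean over all tested compounds plus 3 SD, cut at about 30% in these data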;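 note: inhibitors block probe labeling of enzyme so polarization drops; 0% = enzyme with DMSO and 100% = wells lacking PAFAH2 protein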
pPAFAH inh = inhibitors of human plasma PAF acetylhydrolase (pPAFAH); Q13093; recombinant pPAFAH, FP-rhodamine probe fluorescence polarization; inhibition, % at 3.39 µM; actives 1.5% (n = 330,000);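 active = inhibition above the mean inhibition across the screen plus 3 SD, cut at about 25% in these data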;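 note: inhibitors block binding of the rhodamine activity-based probe so polarization drops; 0% = enzyme with DMSO and 100% = wells lacking pPAFAH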
PAFAH1B2 FP inh = blocks human PAF acetylhydrolase 1b catalytic subunit 2 | P68402 | recombinant PAFAH1B2, FP-rhodamine activity probe, fluorescence polarization | inhibition, % at 3.39 µM | actives 1.2% (n = 340,000) | AID 492953;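 active = inhibition above the mean of all tested compounds plus 3 SD, cut at about 24% in these data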;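 note: 0% = enzyme with DMSO and 100% = wells lacking PAFAH1B2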
Target sequence (P68402 whole entry, looked up): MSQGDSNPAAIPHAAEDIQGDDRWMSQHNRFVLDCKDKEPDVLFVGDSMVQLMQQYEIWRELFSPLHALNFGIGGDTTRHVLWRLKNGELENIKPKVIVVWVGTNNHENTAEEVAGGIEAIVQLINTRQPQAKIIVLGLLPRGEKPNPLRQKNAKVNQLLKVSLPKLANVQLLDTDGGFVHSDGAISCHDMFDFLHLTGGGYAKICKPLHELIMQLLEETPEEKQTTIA
PME-1 primary = blocks human protein phosphatase methylesterase 1; actives 0.53% (n = 320,000); inhibition, % at 5.9 µM; recombinant PME-1, FP-Rh probe fluorescence polarization;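 active = inhibition above the campaign mean of all compounds plus 3 SD, cut at about 26% in these data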;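 note: competitive labeling of PME-1 active site by serine hydrolase directed probe; 0% = PME-1 with DMSO and 100% = wells lacking PME-1 enzyme; inhibitors block probe labeling so polarization falls and inhibition rises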
Target sequence (Q9Y570 whole entry, looked up): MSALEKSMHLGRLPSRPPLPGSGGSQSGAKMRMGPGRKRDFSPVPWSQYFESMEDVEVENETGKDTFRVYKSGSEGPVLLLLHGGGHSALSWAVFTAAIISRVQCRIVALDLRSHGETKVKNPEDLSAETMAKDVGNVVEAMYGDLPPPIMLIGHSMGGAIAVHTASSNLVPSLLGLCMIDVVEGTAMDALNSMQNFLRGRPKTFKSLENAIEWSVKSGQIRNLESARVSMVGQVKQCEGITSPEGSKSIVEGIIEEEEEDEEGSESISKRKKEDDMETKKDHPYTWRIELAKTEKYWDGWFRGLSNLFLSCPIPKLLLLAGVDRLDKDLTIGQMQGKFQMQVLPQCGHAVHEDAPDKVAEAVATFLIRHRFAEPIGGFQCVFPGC
PAFAH1B3 FP inh = blocks human PAF acetylhydrolase 1B catalytic subunit 3 | recombinant PAFAH1B3, FP-rhodamine probe, fluorescence polarization | AID 492972 | Q15102 | actives 0.28% (n = 340,000) | inhibition, % at 3.39 µM;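 active = inhibition above the screen-wide average of all tested compounds plus 3 SD, cut at about 25% in these data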;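 note: 0% = enzyme with DMSO only and 100% = wells lacking PAFAH1B3 protein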
* hit, by the source's call. This is a sample that favours compounds with a hit; in the whole collection about 2.8% have one here.

How did CC(C(=O)O)N1C(=O)C2C3c4ccccc4C(c4ccccc43)[C@@H]2C1=O (stereo partly drawn) do in these assays?
Fam108B inh: 3; PAFAH2 inh: 1; pPAFAH inh: -2; PAFAH1B2 FP inh: 6; PME-1 primary: -1; PAFAH1B3 FP inh: 4

What do the screens show for `CCCc1nnn(S(=O)(=O)c2ccc([N+](=O)[O-])cc2)c1CCC`?
PAFAH2 inh: -1; PAFAH1B2 FP inh: -1; PAFAH1B3 FP inh: 3

Results for CC(c1ccccc1)C(NC(=O)OCC1c2ccccc2-c2ccccc21)C(=O)O (stereo not drawn) ?
Fam108B inh: -3; PAFAH2 inh: 10; pPAFAH inh: 8; PAFAH1B2 FP inh: 29*; PME-1 primary: -6; PAFAH1B3 FP inh: -12

What do the screens show for `COc1ccc(NC(=O)Nc2ccccc2OC)cc1`?
Fam108B inh: 4; PAFAH2 inh: 2; pPAFAH inh: 10; PAFAH1B2 FP inh: 6; PME-1 primary: 7; PAFAH1B3 FP inh: 7

What do the screens show for `O=Cc1ccc(C(=O)OCC(=O)Nc2ccc(F)cc2F)cc1`?
Fam108B inh: -4; PAFAH2 inh: 47*; pPAFAH inh: 8; PAFAH1B2 FP inh: 2; PME-1 primary: -7; PAFAH1B3 FP inh: 3

Results for COC1C(C)=C(C)C(=O)N1Cc1ccc(F)cc1 (stereo not drawn) ?
Fam108B inh: -3; PAFAH2 inh: 1; pPAFAH inh: 1; PAFAH1B2 FP inh: -1; PME-1 primary: -3; PAFAH1B3 FP inh: 14

Results for CCCCCCCCOC(=O)c1ccc(N)cc1 ?
Fam108B inh: 0; PAFAH2 inh: 55*; pPAFAH inh: 32*; PAFAH1B2 FP inh: 8; PME-1 primary: 6; PAFAH1B3 FP inh: 5

What do the screens show for `CC1(C)Oc2ccc3ccc(=O)oc3c2/C(=C/NNC(N)=S)C1=O`?
Fam108B inh: 7; PAFAH2 inh: 8; pPAFAH inh: 6; PAFAH1B2 FP inh: 15; PME-1 primary: 2; PAFAH1B3 FP inh: 20

Results for COc1ccccc1-n1c(SCC(=O)NC(C)(C)C)nc(O)cc1=O ?
Fam108B inh: -6; PAFAH2 inh: 1; pPAFAH inh: 3; PAFAH1B2 FP inh: -2; PME-1 primary: 0; PAFAH1B3 FP inh: 7

What do the screens show for `Cc1ccc(-n2cccc2/C=C2\C(=N)N3N=C(c4ccco4)SC3=NC2=O)cc1`?
Fam108B inh: 2; PAFAH2 inh: 16; pPAFAH inh: 15; PAFAH1B2 FP inh: 32*; PME-1 primary: 11; PAFAH1B3 FP inh: 7

What do the screens show for `CC(C)C(=O)Nc1ccc(C(=O)Nc2ccc(S(=O)(=O)N3CCOCC3)cc2)cc1`?
Fam108B inh: -4; PAFAH2 inh: -6; pPAFAH inh: 1; PAFAH1B2 FP inh: -3; PME-1 primary: 1; PAFAH1B3 FP inh: -2

How did Cc1ccc(NS(=O)(=O)c2ccc3c(c2)N(C)CCO3)cc1 do in these assays?
Fam108B inh: -3; PAFAH2 inh: 4; pPAFAH inh: 28*; PAFAH1B2 FP inh: 11; PME-1 primary: 16; PAFAH1B3 FP inh: -1

How did COc1cc(/C=C(\C#N)c2nc3ccccc3s2)cc([N+](=O)[O-])c1O do in these assays?
PAFAH2 inh: 55*; PAFAH1B2 FP inh: 29*; PAFAH1B3 FP inh: 42*

Results for COc1ccc(CNC(=O)COC(=O)CCC2CCCCC2)cc1 ?
Fam108B inh: 2; PAFAH2 inh: 10; pPAFAH inh: 31*; PAFAH1B2 FP inh: 3; PME-1 primary: 3; PAFAH1B3 FP inh: 6

What do the screens show for `O=[N+]([O-])c1cccc(OCC(O)CN2CCN(S(=O)(=O)c3cc(Cl)ccc3Cl)CC2)c1` (stereo not drawn)?
Fam108B inh: -4; PAFAH2 inh: 14; pPAFAH inh: 3; PAFAH1B2 FP inh: 4; PME-1 primary: -2; PAFAH1B3 FP inh: -1

What do the screens show for `CCCCc1cc(=O)oc2cc(C)cc(OCC(=O)NC(Cc3ccc(Cl)cc3)C(=O)O)c12` (stereo not drawn)?
Fam108B inh: 2; PAFAH2 inh: -1; pPAFAH inh: 6; PAFAH1B2 FP inh: 30*; PME-1 primary: 1; PAFAH1B3 FP inh: 4

What do the screens show for `C[C@H]1COC(=O)[C@@H](Cc2ccc(F)cc2)C/C=C\C[C@@H](CC(=O)N[C@@H](CO)Cc2ccccc2)C(=O)N1`?
PAFAH2 inh: 3; pPAFAH inh: 2; PAFAH1B2 FP inh: 25*; PAFAH1B3 FP inh: 4

Results for Cc1c(NC(=O)CCSc2ccc(Cl)cc2)c(=O)n(-c2ccccc2)n1C ?
Fam108B inh: 2; PAFAH2 inh: 4; pPAFAH inh: 8; PAFAH1B2 FP inh: 32*; PME-1 primary: 4; PAFAH1B3 FP inh: 2

How did O=C(O)CN1C(=O)C2C3CC(C2C1=O)C1C(c2ccc(Cl)cc2)c2sc(=O)[nH]c2SC31 (stereo not drawn) do in these assays?
Fam108B inh: 2; PAFAH2 inh: 5; pPAFAH inh: 2; PAFAH1B2 FP inh: 47*; PME-1 primary: 1; PAFAH1B3 FP inh: 6

What do the screens show for `Cc1[nH]c2ccccc2c1/C=N/NC(=O)c1ccccc1`?
Fam108B inh: -2; PAFAH2 inh: 5; pPAFAH inh: 8; PAFAH1B2 FP inh: 5; PME-1 primary: 1; PAFAH1B3 FP inh: 4

How did Cc1ccc(F)c(CNC(=O)C2CCC(=O)N(CCCN3CCCC3=O)C2)c1F (stereo not drawn) do in these assays?
Fam108B inh: 1; PAFAH2 inh: 5; pPAFAH inh: 4; PAFAH1B2 FP inh: 1; PME-1 primary: 0; PAFAH1B3 FP inh: 10

How did O=c1cc(-c2ccc(O)c(O)c2)oc2cc(O)cc(O)c12 do in these assays?
Fam108B inh: 8; PAFAH2 inh: 30; pPAFAH inh: 21; PAFAH1B2 FP inh: 34*; PME-1 primary: -17; PAFAH1B3 FP inh: 39*

Results for O=C(OCC(=O)N1CCOCC1)c1ccc2[nH]c3c(c2c1)CCCC3 ?
Fam108B inh: 4; PAFAH2 inh: 2; pPAFAH inh: -1; PAFAH1B2 FP inh: -2; PME-1 primary: -11; PAFAH1B3 FP inh: 5

What do the screens show for `Nc1nc(-c2ccccc2)c(N=Nc2cccc3ccccc23)s1`?
Fam108B inh: 10; PAFAH2 inh: -2; pPAFAH inh: 31*; PAFAH1B2 FP inh: 3; PME-1 primary: 14; PAFAH1B3 FP inh: 6

Results for COc1cc(/C=C2/SC(=S)NC2=O)ccc1OS(=O)(=O)c1ccc(C)cc1 ?
Fam108B inh: -2; PAFAH2 inh: -5; pPAFAH inh: 5; PAFAH1B2 FP inh: 43*; PME-1 primary: -9; PAFAH1B3 FP inh: -5

How did NC(=O)c1c(NC(=O)CN2CCN(S(=O)(=O)c3ccccc3)CC2)sc2c1CCC2 do in these assays?
Fam108B inh: 3; PAFAH2 inh: 13; pPAFAH inh: 15; PAFAH1B2 FP inh: 35*; PME-1 primary: 3; PAFAH1B3 FP inh: 4

What do the screens show for `Cc1ccc2nc(-c3ccc(NC(=O)COC(=O)c4ccco4)cc3)sc2c1`?
Fam108B inh: -11; PAFAH2 inh: 16; pPAFAH inh: -2; PAFAH1B2 FP inh: -6; PME-1 primary: -13; PAFAH1B3 FP inh: -12

What do the screens show for `CC1(C)CC2(CC(c3ccccc3F)c3ccc(O)c(O)c3O2)NC(=S)N1` (stereo not drawn)?
Fam108B inh: 1; PAFAH2 inh: -1; pPAFAH inh: 33*; PAFAH1B2 FP inh: 7; PME-1 primary: 0; PAFAH1B3 FP inh: -3

Compound activity deposited in PubChem BioAssay by The Scripps Research Institute Molecular Screening Center.
